Inconclusive results are not listed. Activity calls are given as the source filed them. The call rests on the fitted dose curve; in most records, active means well fitted curve in the direction sought with a large enough effect in the signal ratio, with a control signal flat (not every such curve was filed as active); inconclusive means small, poorly fitted or top-dose-only effect, or a change in a side signal; inactive means no such curve, though single readings can be large or run the other way; the % refers to the signal ratio.
Assay: qHTS Assay for Identification of Small Molecule Inducers of Hypoxia Response (AID 2120)
Conditions: hypoxia response reporter cells, beta-lactamase ratio readout; series mostly up to 104 µM
Text: NIH Chemical Genomics Center [NCGC]
NIH Molecular Libraries Screening Centers Network [MLSCN]
National Institutes of Environmental Health Sciences [NIEHS]
National Toxicology Program [NTP]
Hypoxia-inducible factor-1 (HIF-1) is the major hypoxia-regulated transcription factor that controls cellular responses to low oxygen concentration. HIF-1 is composed of two subunits: hypoxia responsive HIF-1a and constitutively expressed HIF-1b, which is also known as aryl hydrocarbon receptor nuclear translocator. During hypoxic conditions, HIF-1a heterodimerizes with HIF-1b and translocates into the nucleus where the HIF-1 complex binds to the hypoxia-response element (HRE) and activates expression of target genes such as VEGF (vascular endothelial growth factor). The HIF-1 pathway is essential to normal growth and development, and is involved in the pathophysiology of cancer, inflammation, and ischemia.
Using a beta-lactamase reporter-gene under control of the hypoxia response element, a cell-based assay [CellSensor(TM) HRE-bla ME-180 developed by Invitrogen Corp.] was used to measure hypoxia-induced signaling. Library compounds were measured for their ability to induce the reporter gene activity. Compounds were screened in a titration series in 1536-well format. The inducers were identified based on the AC50 values derived from the screening data.
NCGC Assay Protocol Summary
2500 cells/5uL in Opti-MEM medium containing 0.5% dialyzed FBS, 0.1 mM NEAA, 1 mM sodium pyruvate and 10 mM HEPES was dispensed into 1536-well plates and cells were cultured at 37 degrees Celsius for 4-5 hours and then 23 nL of compounds or DMSO were delivered to each well using a pin tool. The plates were incubated at 37 degrees Celsius for 17 hours. 1 uL of CCF4-dye mixture was added to each well. After incubated at room temperature for 2.5 hours the plates were measured on an EnVision plate reader at Excitation 405nm, Emission1=460nm and Emission 2=530nm. The %Activity was determined from the ratio of 460nm/530nm.
For O=C(O)c1ccc(Cl)c(Cl)c1, the outcome was “inactive”. With OC1CCCC1 the outcome was “inactive”. In the case of S=C([S-])NCCNC(=S)[S-].[Zn+2], the outcome is reported as “inactive”. For CCOC(=O)C(C)C(C)=O (stereo not given), the outcome was “inactive”. With CC(C)N=C=NC(C)C the outcome was “inactive”. In the case of Nc1ccc(F)cc1F, the outcome is reported as “inactive”. For Cc1ccccc1C(N)=O, the outcome was “inactive”. With Cc1cccc([N+](=O)[O-])c1C(=O)O the outcome was “inactive”. For O=CNc1ccccc1, the outcome was “inactive”. In the case of CCCCC(=O)N(C)C, the outcome is reported as “inactive”. In the case of CC=C(Cl)Cl, the outcome is reported as “inactive”. With CC(=O)c1nccs1 the outcome was “inactive”. In the case of CC(=O)OC(C)C, the outcome is reported as “inactive”. In the case of CCCCC(CC)C(=O)O (stereo not given), the outcome is reported as “inactive”. With Cc1cccc(C)c1 the outcome was “inactive”. In the case of [O-]/[N+](=N\O)c1ccccc1, the outcome is reported as “inactive”. For CC1=C(/C=C/C(C)=C/C=C/C(C)=C\C=O)C(C)(C)CCC1, the outcome was “inactive”. For CC(=O)Nc1ccc(C)cc1, the outcome was “inactive”. With CCCC=O the outcome was “inactive”. For C=CCCCC, the outcome was “inactive”. In the case of CC(CCl)OC(C)CCl (stereo not given), the outcome is reported as “inactive”. In the case of CSc1ccc(C=O)cc1, the outcome is reported as “inactive”. For O=Cc1c(Cl)cccc1Cl, the outcome was “inactive”. For CCNS(=O)(=O)c1ccc(C)cc1, the outcome was “inactive”. In the case of N#CC1(O)CCCCC1, the outcome is reported as “inactive”. For OC(CCl)CCl, the outcome was “inactive”. With O=C(O)/C=C/C(=O)O the outcome was “inactive”. In the case of O=[N+]([O-])c1c(Cl)cc(Cl)cc1Cl, the outcome is reported as “inactive”. In the case of C=C(C)OC(C)=O, the outcome is reported as “inactive”. With O=Cc1cccc(Br)c1 the outcome was “inactive”. With Cc1cc(C)c(N)cc1C the outcome was “inactive”. With CC(C)N(C)C the outcome was “inactive”. In the case of C=CCCC, the outcome is reported as “inactive”. For Cc1ccc2oc(=O)ccc2c1, the outcome was “inactive”. In the case of Cc1cscn1, the outcome is reported as “inactive”. For CC1(N)CCC(C(C)(C)N)CC1 (stereo not given), the outcome was “inactive”. With Cc1ccc2nc(-c3ccc(N)cc3)sc2c1S(=O)(=O)O the outcome was “inactive”. With CCCCCCC=O the outcome was “inactive”. For CCc1ccccc1, the outcome was “inactive”. For Nc1cc(Cl)c(N)c(Cl)c1, the outcome was “inactive”.

Source: PubChem BioAssay (NCATS)
